# Shown are actives, neighbours in structure and some others; about 7.5% of the full set was active somewhere.
# KinaseGlo FLuc = counter-screen: inhibitors of Kinase-Glo firefly luciferase. Kinase-Glo luciferase, ATP luminescence, 8 min. Potency, µM (titrated, usually from 38.3 µM), without a hit: at the highest dose activity change, negative = inhibition, usual class: inhibitors. Q27757. AID 1379. hit rate 0.28% among 200,000; note: % is set by controls: 0 for no effect and ±100 for the full control effect; nearly all actives have a fitted effect of over 60% in size
#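 Compound is pinned into ATP-containing buffer (10 uM ATP, imidazole pH 7.2, 7 mM MgCl2). Kinase-Glo luciferase reagent is then added. Light output is recorded following an 8-min room-temperature incubation.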
# FLuc modulator = counter-screen for miR-21 project: firefly luciferase inhibitors or activators | purified FLuc, Km substrates, luminescence inhibition | Potency, µM (series often up to 57.5 µM), without a hit: at the highest dose activity change, negative = inhibition, usual class: inhibitors | hit rate 6.9% among 360,000 | AID 588342;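 note: plate controls were vehicle for no effect and reference inhibitor for full effect; nearly all actives have a fitted effect of over 55% in size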
# Target sequence (P08659 whole entry, looked up): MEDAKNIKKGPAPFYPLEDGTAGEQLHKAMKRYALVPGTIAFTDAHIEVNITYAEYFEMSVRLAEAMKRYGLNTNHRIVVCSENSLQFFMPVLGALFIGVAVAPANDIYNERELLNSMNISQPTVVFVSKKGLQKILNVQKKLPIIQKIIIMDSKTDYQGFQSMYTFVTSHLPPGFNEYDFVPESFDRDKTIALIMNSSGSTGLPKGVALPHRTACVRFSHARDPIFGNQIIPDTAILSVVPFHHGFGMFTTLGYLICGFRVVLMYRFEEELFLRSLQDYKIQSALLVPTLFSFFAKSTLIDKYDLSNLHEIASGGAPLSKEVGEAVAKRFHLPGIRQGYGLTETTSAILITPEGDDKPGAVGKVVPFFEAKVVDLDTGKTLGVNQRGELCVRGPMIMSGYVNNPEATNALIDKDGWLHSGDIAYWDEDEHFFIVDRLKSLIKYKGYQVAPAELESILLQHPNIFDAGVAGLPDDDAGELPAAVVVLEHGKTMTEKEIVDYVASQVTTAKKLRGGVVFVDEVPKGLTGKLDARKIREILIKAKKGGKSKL
#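 Purified P. pyralis luciferase, 10 nM final, with Km-level 10 uM D-luciferin and 10 uM ATP in 50 mM Tris acetate pH 7.5, 10 mM Mg acetate, 0.01% Tween-20, 0.05% BSA; 6-point qHTS titration about 60 µM downward; luminescence read.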
# Rab9 promoter act = activators of Rab9 promoter; Huh7 Rab9 promoter-luciferase reporter, luminescence, 24 h; Potency, µM (highest dose often 9.22 µM), for inactives: top-dose activation, negative = inhibition, hits mostly activators; hit rate 2.8% among 320,000; AID 485297; note: % of control where 0% means no effect; nearly all actives have a fitted effect of over 60% in size
#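 Cell-based reporter: Huh7 stable for Rab9 promoter-driven luciferase, plated in reduced-serum medium with 10% FBS at 1500 cells/well, compound-treated 24 h at 37 °C, luminescence read after 10 min reagent.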
# SMN2 splice up = enhancers of SMN2 splice variant expression. HEK293 SMN2-luciferase splicing reporter, luminescence, 30-36 h. Potency, µM (highest dose often 46.1 µM), without a hit: at the top dose activity change, positive = activation, actives largely listed as activators. hit rate 2.8% among 210,000. AID 1458; note: % of control where 0% means no effect; nearly all actives have a fitted effect of over 55% in size
#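 HEK293 cells carry an SMN2 minigene-luciferase reporter in which exon 7 inclusion puts luciferase in frame. Cells were seeded at 2000 cells/well, attached for 10-12 hours, then exposed to compounds for 30-36 hours at 37C before ONE-Glo luminescence.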
# ELG1 genotoxic = inducers of genotoxicity in HEK293T ELG1-luciferase cells. HEK293T ELG1-luciferase reporter, luminescence, 16 h. Potency, µM (highest dose often 46 µM), for inactives: at the top dose activity change, positive = activation, usual class: activators. hit rate 1.3% among 330,000; note: % of control where 0% means no effect; nearly all actives have a fitted effect of over 60% in size
#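 After overnight (16 hr) compound treatment at 37 °C, ELG1-luciferase HEK293T cells were lysed with ONE-Glo; luminescence quantified 30 min later at room temperature.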
# NPC1 prom act = activators of NPC1 promoter; Huh7 NPC1 promoter luciferase reporter, 24 h; Potency, µM (doses to about 9.22 µM), for the others: at the top dose activation, usual class: activators; hit rate 2.4% among 320,000; AID 485313; note: % of control where 0% means no effect; nearly all actives have a fitted effect of over 60% in size
#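 Readout is luciferase luminescence, reflecting NPC1 promoter activation in stably transfected Huh7 cells after 24 h compound exposure at 37 °C in reduced-serum medium with 10% FBS.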
# Starred values were filed as active, the others as inactive; ? = inconclusive; nt = no result shown; [ ] = remark or other dose. Calls come from the whole dose curve; as a rule, active = well fitted curve in the direction sought with a large enough effect; inconclusive = small, poorly fitted or top-dose-only effect, or another doubt; inactive = no such curve, though single readings can be large; an effect the other way counts as inactive or inconclusive. Potency is the fitted concentration of half-maximal effect.
SMILES,KinaseGlo FLuc,FLuc modulator,Rab9 promoter act,SMN2 splice up,ELG1 genotoxic,NPC1 prom act
Cc1ccc(O)c(C(=O)/C=C/c2ccc3c(c2)OCCCO3)c1,?,5.4µM*,?,?,?,?
C/C(=N\NC(=O)Cn1ccc(C(F)(F)F)n1)c1ccc2c(c1)OCO2,0%,-7%,11%,-7%,-3%,-2%
COc1ccc(-c2cc(O)cc(O)c2)cc1,-4%,6.7µM*,?,?,6.5µM*,?
COc1cc(/C=N/N=C2/NC(=O)C(Cc3ccccc3)S2)ccc1O (stereo not drawn),-4%,2.4µM*,-2%,66%,25%,7%
CC(=O)Oc1ccc(C(=O)Nc2cccc(NC(=O)c3ccco3)c2)cc1,nt,15µM*,7%,nt,-6%,-17%
Cn1c(SCc2ccccn2)nnc1-c1cnccn1,-3%,-11%,?,-2%,10%,13%
Cc1ccc(OCC(=O)Nc2cccc(C(=O)OCc3cc(=O)n4nc(C)sc4n3)c2)cc1,nt,9.5µM*,nt,nt,nt,nt
O=C(COc1ccc2ccccc2c1)Nc1cccc(C(=O)Nc2ccccc2C(=O)O)c1,0%,24µM*,-3%,-8%[1.84 µM],1%,-1%
O=C(NOCc1ccccc1)c1ccc(Cl)cc1Cl,nt,1.3µM*,0.4µM*,nt,?,0.56µM*
Cc1ccc(N2CCN(c3ccc(NC(=O)CCC(=O)O)cc3)CC2)cc1,-2%,-14%,0%,4%,2%,3%
COC(=O)Oc1ccc(/C=N/NC(=O)CN(c2ccccc2Cl)S(C)(=O)=O)cc1OC,1%,0%,-3%,3%,?,-5%
CC1=NN(c2nc(-c3ccc(C)cc3)cs2)C(=O)C1N=Nc1ccccc1O (stereo not drawn),-2%,11µM*,-52%,nt,-8%,-38%
O=C(NCCO)c1ccc(CSc2nc3ccccc3[nH]2)cc1,2%,?,21%,-5%,8%,-1%
C/C(=N\NC(=O)CSCc1ccccc1Cl)c1cccc(NC(=O)c2ccccc2)c1,7%,5%,-9%,-65%,-7%,-3%
COc1ccc(OC)c(/C=C2/Sc3ccccc3C2=O)c1,-10%,9.5µM*,1%,nt,15%,1%
COC(=O)CCCOc1ccc(Cl)cc1Cl,-1%,nt,nt,-4%,nt,nt
CC(=O)Nc1nnc(SCC(=O)NC(C)(C)C)s1,-5%,0%,12%,-8%,-7%,17%
Cn1c(SCC(=O)N2CCc3ccccc32)nc2cccnc21,-4%,-12%,-4%,-29%,-12%,1%
CC(C)(C)C(=O)Nc1ccc(-c2cnco2)cc1,nt,17µM*,18%,nt,14%,21%
CCOC(=O)c1c(C)[nH]c(C)c1S(=O)(=O)NCC(=O)N(C)c1ccc(C)c(C)c1,nt,-4%,nt,nt,nt,nt
CCc1ccc(S(=O)(=O)NCC2(N3CCOCC3)CCCCC2)cc1,nt,3%,0%,nt,2%,-5%
O=C(O)c1cc(N/N=C/c2ccc(-c3ccccc3)cc2)ccc1Cl,nt,0.76µM*,0.1µM*,nt,0.46µM*,0.089µM*
NC(=O)c1c(NC(=O)c2cccnc2)sc2c1CCCC2,0%,?,?,-1%,?,?
CCOC(=O)Nc1sc2c(c1C(N)=O)CCC(C)C2 (stereo not drawn),-1%,?,9%,nt,13%,1%
Clc1cc(Br)ccc1OCCN1CCOCC1,-3%,-13%,-4%,-1%,1%,-3%
Cc1cc(C(=O)COC(=O)CNC(=O)c2ccccc2)c(C)n1CC1CCCO1 (stereo not drawn),-2%,19µM*,-12%,-6%,8%,-4%
Cn1cc(C(=O)NCCc2ccc(Cl)cc2)c(=O)c2cc(S(=O)(=O)N3CCOCC3)ccc21,nt,-1%,nt,-3%,nt,nt
O=[N+]([O-])c1cccnc1N/N=C/c1ccccc1O,2µM*,?,?,-51%,?,-4%
CC(C)c1ccc(/C=N/NC(=O)c2ccccc2Cl)cc1,0%,24µM*,1%,nt,?,-17%
Cc1cccc(C=Nc2ccc3c(c2)oc2ccccc23)c1O,-2%,?,4µM*,10µM*,16%,26%
